Results filed as inconclusive are left out. The source made the active and inactive calls. The calls were made as follows, unless noted: active = hit-call score of the fitted dose curve at least 0.9, where 1 is the maximum; inconclusive = response in the unintended direction; inactive = score below 0.9.
Columns and labels:
[1] = ATG_FoxO_CIS: Attagene CIS-FACTORIAL HepG2 Assay for human Forkhead box O (FoxO) (AID 2282943; active = hit-call score of the fitted dose curve at least 0.9, where 1 is the maximum; inactive = score below 0.9); details: HepG2 Attagene cis-reporter, FoxO element, mRNA; actives raise or lower the signal
Method in brief: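 HepG2 cells transiently transfected with cis-element-driven reporter units report endogenous FoxO activity. After 24 h chemical exposure, reporter mRNA quantified by RT-PCR, fluorescent labeling, HpaI digestion and capillary electrophoresis; bidirectional fit versus DMSO.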

[2] = ATG_GRE_CIS: Attagene CIS-FACTORIAL HepG2 Assay for human Glucocorticoid Response Elements (GRE) (AID 2282947; active = hit-call score of the fitted dose curve at least 0.9, where 1 is the maximum; inactive = score below 0.9); details: HepG2 GRE cis-reporter, Attagene multiplex mRNA; actives raise or lower the signal
Method in brief: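 Read-out: fluorescent reporter-transcript fragments separated by capillary electrophoresis after RT-PCR. Transiently transfected HepG2 cells carrying cis-element-driven reporter units were dosed for 24 h; gain or loss of signal fitted against DMSO control.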

[3] = target: Heat shock factor protein 1 (Homo sapiens) (UniProt Q00613); experiment: ATG_HSE_CIS: Attagene CIS-FACTORIAL HepG2 Assay for human Heat Shock Transcription Factor 1 (HSE) (AID 2282953; active = hit-call score of the fitted dose curve at least 0.9, where 1 is the maximum; inactive = score below 0.9); details: HepG2 HSE cis-reporter, Attagene RNA transcription; actives raise or lower the signal
Method in brief: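 Endogenous transcription factor activity captured via cis-promoter reporter units transfected into HepG2; treatment lasted 24 h. Fluorescence intensity of reporter fragments analysed with bidirectional curve fitting, DMSO baseline.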

[4] = ATG_PBREM_CIS: Attagene CIS-FACTORIAL HepG2 Assay for human Phenobarbital-responsive Enhancer Module (PBREM) (AID 2282955; active = hit-call score of the fitted dose curve at least 0.9, where 1 is the maximum; inactive = score below 0.9); details: HepG2 PBREM cis-reporter, Attagene multiplexed transcription; actives raise or lower the signal
Method in brief: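 HepG2 cells transiently transfected with multiple cis-regulated reporter units measure endogenous transcription factor activity; 24 h compound exposure. Reporter mRNA quantified by RT-PCR, fluorescent labelling, HpaI digestion and capillary electrophoresis; bidirectional fit versus DMSO.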

[5] = ATG_RORE_CIS: Attagene CIS-FACTORIAL HepG2 Assay for human RAR-related Orphan Receptor Element (RORE) (AID 2282959; active = hit-call score of the fitted dose curve at least 0.9, where 1 is the maximum; inactive = score below 0.9); details: HepG2 Attagene cis-factorial RORE reporter, mRNA; actives raise or lower the signal
Method in brief: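 HepG2 cells carrying transiently transfected cis-regulated reporter units; RORE-driven reporter mRNA quantified 24 h post-dosing by RT-PCR, 6-FAM primer extension, HpaI digestion and capillary electrophoresis. Bidirectional fit versus DMSO.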

[6] = ATG_NRF2_ARE_CIS: Attagene CIS-FACTORIAL HepG2 Assay for human Nuclear Factor Erythroid 2 Related Factor 2 (NFR2) response to Antioxidant Response Elements (ARE) (AID 2282992; active = hit-call score of the fitted dose curve at least 0.9, where 1 is the maximum; inactive = score below 0.9;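 as to AC50: reporter mRNA level measured by RT-PCR and capillary electrophoresis fluorescence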); details: HepG2 Attagene ARE/NRF2 reporter, transcription factor activity; actives raise or lower the signal
Method in brief: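 Endogenous transcription factor activity in human liver HepG2 cells is tracked via a cis-element-driven reporter within a multiplexed set. mRNA induction is read by RT-PCR and capillary electrophoresis after 24 h, with DMSO as baseline.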

[7] = target: human Peroxisome Proliferator-activated Receptor alpha (PPARa), PPARA (gene 5465) (UniProt Q07869); experiment: ATG_PPARa_TRANS: Attagene TRANS-FACTORIAL HepG2 Assay for human Peroxisome Proliferator-activated Receptor alpha (PPARa) (AID 2283001)
Method in brief: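 Transient HepG2 transfection, GAL4-UAS reporters, NR-Gal4 chimeras; 24 h compound exposure. Readout: reporter transcripts by RT-PCR, 6-FAM primer extension, HpaI digest, capillary electrophoresis. Positive direction vs DMSO baseline.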

[8] = target: Peroxisome proliferator-activated receptor gamma (Homo sapiens) (UniProt P37231); experiment: ATG_PPARg_TRANS: Attagene TRANS-FACTORIAL HepG2 Assay for human Peroxisome Proliferator-activated Receptor-gamma (PPARg) (AID 2283007)
Method in brief: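 HepG2 cells are transiently transfected with GAL4-UAS reporter units driven by chimeric NR-Gal4 fusions and dosed for 24 h. Reporter mRNA is quantified by RT-PCR, 6-FAM labelling, HpaI digestion and capillary electrophoresis. Induction is scored against DMSO.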

[9] = target: Nuclear receptor subfamily 1 group I member 2 (Homo sapiens) (UniProt O75469); experiment: ATG_PXR_TRANS: Attagene TRANS-FACTORIAL HepG2 Assay for human Pregnane X Receptor (PXR) (AID 2283008)
Method in brief: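 HepG2 transfected (FuGene 6) with GAL4-UAS reporter units + PXR-Gal4 chimera; dosed 24 h. Total RNA → oligo(dT) RT → PCR → 6-FAM primer extension → HpaI cut → CE. Gain-of-signal vs DMSO.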

[10] = target: Retinoic acid receptor RXR-alpha (Homo sapiens) (UniProt P19793); experiment: ATG_RXRa_TRANS: Attagene TRANS-FACTORIAL HepG2 Assay for human Retinoid X Receptor alpha (RXRa) (AID 2283012)
Method in brief: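 Read-out: fluorescent reporter-transcript fragments quantified by capillary electrophoresis after RT-PCR. Transiently transfected HepG2 cells carrying GAL4-UAS reporters and NR-GAL4 chimeras were exposed to chemical for 24 h; activity scored as increase over DMSO.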

[11] = target: Cellular tumor antigen p53 (Homo sapiens) (UniProt P04637); experiment: TOX21_p53_BLA_p2_ratio: Tox21 HCT-116 p53 Agonism Beta-lactamase Assay, Ratio, Phase 2 (AID 2283592)
Method in brief: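 Cleaved-to-uncleaved substrate ratio (460 vs 530 nm) measured in HCT116 cells with an inducible beta-lactamase reporter linked to p53 activity. Compounds incubated 16 h at 37C before 2 h room-temperature CCF4-AM loading.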

[12] = target: Cellular tumor antigen p53 (Homo sapiens) (UniProt P04637); experiment: TOX21_p53_BLA_p3_ratio: Tox21 HCT-116 p53 Agonism Beta-lactamase Assay, Ratio, Phase 3 (AID 2283596)
Method in brief: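 Cells were seeded at 4000/well, rested 5 h at 37C, then dosed with DMSO compound solutions (217-fold dilution) for 16 h. CCF4-AM substrate was loaded for 2 h at room temperature, and the 460/530 nm emission ratio was fitted for gain of signal versus DMSO.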

[13] = target: Cellular tumor antigen p53 (Homo sapiens) (UniProt P04637); experiment: TOX21_p53_BLA_p5_ratio: Tox21 HCT-116 p53 Agonism Beta-lactamase Assay, Ratio, Phase 5 (AID 2283599)
Method in brief: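 HCT-116 p53-bla cells (4000/well) plated 5 h, dosed with compound (217-fold DMSO dilution) for 16 h at 37 C; CCF4-AM substrate 2 h at room temperature. Activity is the 460/530 nm emission ratio (405 nm excitation), fitted in gain-of-signal direction versus DMSO.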

[14] = TOX21_p53_BLA_p5_viability: Viability Assessment in the Tox21 HCT-116 p53 Agonism Beta-lactamase Assay, Phase 5 (AID 2283600)
Method in brief: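 Viability is taken from cellular ATP content, measured by luciferase luminescence in the same wells after the beta-lactamase ratio read. Cells are seeded at 4000 per well and exposed to DMSO-dissolved compounds, diluted 217-fold, for 16 h.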

[15] = target: Cellular tumor antigen p53 (Homo sapiens) (UniProt P04637); experiment: TOX21_p53_BLA_p4_ratio: Tox21 HCT-116 p53 Agonism Beta-lactamase Assay, Ratio, Phase 4 (AID 2283601)
Method in brief: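 HCT-116 p53 beta-lactamase reporter cells (4000/well) preincubated 5 h, then compound (217-fold dilution of DMSO stock) for 16 h at 37C. CCF4-AM substrate added 2 h at room temperature; 460/530 nm emission ratio fitted upward versus DMSO.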

[16] = ATG_M_19_CIS: Attagene CIS-FACTORIAL HepG2 Assay for M19 Transcription Factor (Internal Marker) (AID 2282939; active = hit-call score of the fitted dose curve at least 0.9, where 1 is the maximum; inactive = score below 0.9); details: HepG2 Attagene CIS-FACTORIAL M19 internal marker reporter; actives raise or lower the signal
Method in brief: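 Signals come from fluorescence of labelled reporter-specific PCR fragments resolved by capillary electrophoresis, following 24 h treatment of HepG2 cells transfected with cis-promoter reporter units; activity was fitted in both directions relative to DMSO.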

[17] = ATG_M_06_TRANS: Attagene TRANS-FACTORIAL HepG2 Assay for M06 Transcription Factor (Internal Marker) (AID 2282983); details: HepG2 Attagene TRANS M06 internal marker reporter;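 also: reporter transcript level by RT-PCR then capillary electrophoresis fluorescence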
Method in brief: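 Human liver HepG2 cells bearing transiently transfected chimeric NR-GAL4 reporter units were treated with chemicals for 24 h. Total RNA was reverse-transcribed, reporter sequences amplified and labelled, then quantified by capillary electrophoresis. Activity was fitted upward relative to DMSO.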

[18] = target: Hypoxia-inducible factor 1-alpha (Homo sapiens) (UniProt Q16665); experiment: ATG_HIF1a_CIS: Attagene CIS-FACTORIAL HepG2 Assay for human Hypoxia Inducible Factor 1 (HIF1A) (AID 2282951; active = hit-call score of the fitted dose curve at least 0.9, where 1 is the maximum; inactive = score below 0.9); details: HepG2 Attagene cis-factorial HIF1a reporter transcription; actives raise or lower the signal
Method in brief: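 HepG2 cells transiently transfected with multiple cis-regulated reporter transcription units measure endogenous transcription factor activity. After 24 h exposure, reporter mRNA is quantified by RT-PCR with 6-FAM labelling, HpaI digestion and capillary electrophoresis. Bidirectional fitting against DMSO.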

[19] = target: Hepatocyte nuclear factor 4-alpha (Homo sapiens) (UniProt P41235); experiment: ATG_HNF4a_TRANS: Attagene TRANS-FACTORIAL HepG2 Assay for human Hepatocyte Nuclear Factor 4 alpha (HNF4a) (AID 2282982); details: HepG2 HNF4a transactivation reporter, mRNA readout
Method in brief: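 Transient MRTU transfection of HepG2, 24 h dosing. Readout: reporter mRNA via RT-PCR + capillary electrophoresis, fluorescence; activity fit upward relative to DMSO control.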

[20] = target: human Thyroid Receptor alpha (THRa1), THRA (gene 7067) (UniProt P10827); experiment: ATG_THRa1_TRANS: Attagene TRANS-FACTORIAL HepG2 Assay for human Thyroid Receptor alpha (THRa1) (AID 2283014)
Method in brief: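 First, HepG2 cells receive multiple GAL4-UAS reporter units and the chimeric receptor. They are then dosed for 24 h, after which RNA is reverse-transcribed, amplified, labelled, HpaI-cut and sized by capillary electrophoresis; gain relative to DMSO is scored.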

Measured: AC50

Retinoic acid receptor RXR-alpha (Homo sapiens), sequence (P19793 whole entry, looked up, the tested form may be a part): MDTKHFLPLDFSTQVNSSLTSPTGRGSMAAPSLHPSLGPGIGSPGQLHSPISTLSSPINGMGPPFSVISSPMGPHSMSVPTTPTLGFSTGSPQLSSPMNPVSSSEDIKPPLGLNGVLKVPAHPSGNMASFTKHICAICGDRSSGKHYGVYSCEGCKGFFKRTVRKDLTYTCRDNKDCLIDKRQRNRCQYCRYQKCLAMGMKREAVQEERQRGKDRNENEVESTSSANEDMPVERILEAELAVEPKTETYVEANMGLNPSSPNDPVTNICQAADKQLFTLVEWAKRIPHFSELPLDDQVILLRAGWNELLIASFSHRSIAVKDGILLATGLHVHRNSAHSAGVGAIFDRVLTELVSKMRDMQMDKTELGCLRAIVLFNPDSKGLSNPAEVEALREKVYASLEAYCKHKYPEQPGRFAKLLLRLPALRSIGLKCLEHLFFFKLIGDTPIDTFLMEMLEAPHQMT
Nuclear receptor subfamily 1 group I member 2 (Homo sapiens), sequence (O75469 whole entry, looked up, the tested form may be a part): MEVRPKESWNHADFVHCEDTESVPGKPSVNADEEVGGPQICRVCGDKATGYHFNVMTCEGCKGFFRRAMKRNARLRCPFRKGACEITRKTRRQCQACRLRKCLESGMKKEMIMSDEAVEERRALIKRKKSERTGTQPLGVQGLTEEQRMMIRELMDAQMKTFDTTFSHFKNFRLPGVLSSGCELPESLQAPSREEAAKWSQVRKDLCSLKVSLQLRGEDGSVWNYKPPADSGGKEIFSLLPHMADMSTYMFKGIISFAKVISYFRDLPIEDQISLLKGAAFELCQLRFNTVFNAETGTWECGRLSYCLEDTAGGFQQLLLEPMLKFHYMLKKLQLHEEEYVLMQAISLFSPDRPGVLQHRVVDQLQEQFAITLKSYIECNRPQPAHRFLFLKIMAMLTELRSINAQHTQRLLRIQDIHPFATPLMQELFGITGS
Heat shock factor protein 1 (Homo sapiens), sequence (Q00613 whole entry, looked up, the tested form may be a part): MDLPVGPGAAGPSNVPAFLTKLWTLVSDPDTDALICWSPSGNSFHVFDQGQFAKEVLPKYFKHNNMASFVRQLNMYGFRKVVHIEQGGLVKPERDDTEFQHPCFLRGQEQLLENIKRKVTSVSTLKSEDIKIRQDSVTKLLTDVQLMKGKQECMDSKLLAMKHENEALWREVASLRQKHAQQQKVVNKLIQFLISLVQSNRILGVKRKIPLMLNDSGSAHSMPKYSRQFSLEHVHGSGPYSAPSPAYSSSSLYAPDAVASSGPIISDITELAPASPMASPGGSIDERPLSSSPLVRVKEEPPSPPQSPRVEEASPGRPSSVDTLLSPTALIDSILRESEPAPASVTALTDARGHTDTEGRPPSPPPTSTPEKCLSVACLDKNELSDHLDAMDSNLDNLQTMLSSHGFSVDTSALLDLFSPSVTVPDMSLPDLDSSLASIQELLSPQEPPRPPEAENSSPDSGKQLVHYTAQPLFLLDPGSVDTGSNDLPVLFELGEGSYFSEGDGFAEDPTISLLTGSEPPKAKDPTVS
Hepatocyte nuclear factor 4-alpha (Homo sapiens), sequence (P41235 whole entry, looked up): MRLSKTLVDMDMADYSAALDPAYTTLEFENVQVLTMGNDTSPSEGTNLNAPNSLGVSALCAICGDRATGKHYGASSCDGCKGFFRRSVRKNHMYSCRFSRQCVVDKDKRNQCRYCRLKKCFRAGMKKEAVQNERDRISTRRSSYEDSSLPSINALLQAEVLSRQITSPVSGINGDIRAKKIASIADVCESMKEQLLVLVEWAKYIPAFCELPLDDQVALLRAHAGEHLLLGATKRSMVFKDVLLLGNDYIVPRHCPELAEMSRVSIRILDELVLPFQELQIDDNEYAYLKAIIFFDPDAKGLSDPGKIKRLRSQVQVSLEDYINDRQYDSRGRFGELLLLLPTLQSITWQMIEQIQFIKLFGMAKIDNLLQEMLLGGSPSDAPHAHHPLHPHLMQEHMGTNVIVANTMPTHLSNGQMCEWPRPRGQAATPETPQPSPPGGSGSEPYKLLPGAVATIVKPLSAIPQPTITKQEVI
Hypoxia-inducible factor 1-alpha (Homo sapiens), sequence (Q16665 whole entry, looked up): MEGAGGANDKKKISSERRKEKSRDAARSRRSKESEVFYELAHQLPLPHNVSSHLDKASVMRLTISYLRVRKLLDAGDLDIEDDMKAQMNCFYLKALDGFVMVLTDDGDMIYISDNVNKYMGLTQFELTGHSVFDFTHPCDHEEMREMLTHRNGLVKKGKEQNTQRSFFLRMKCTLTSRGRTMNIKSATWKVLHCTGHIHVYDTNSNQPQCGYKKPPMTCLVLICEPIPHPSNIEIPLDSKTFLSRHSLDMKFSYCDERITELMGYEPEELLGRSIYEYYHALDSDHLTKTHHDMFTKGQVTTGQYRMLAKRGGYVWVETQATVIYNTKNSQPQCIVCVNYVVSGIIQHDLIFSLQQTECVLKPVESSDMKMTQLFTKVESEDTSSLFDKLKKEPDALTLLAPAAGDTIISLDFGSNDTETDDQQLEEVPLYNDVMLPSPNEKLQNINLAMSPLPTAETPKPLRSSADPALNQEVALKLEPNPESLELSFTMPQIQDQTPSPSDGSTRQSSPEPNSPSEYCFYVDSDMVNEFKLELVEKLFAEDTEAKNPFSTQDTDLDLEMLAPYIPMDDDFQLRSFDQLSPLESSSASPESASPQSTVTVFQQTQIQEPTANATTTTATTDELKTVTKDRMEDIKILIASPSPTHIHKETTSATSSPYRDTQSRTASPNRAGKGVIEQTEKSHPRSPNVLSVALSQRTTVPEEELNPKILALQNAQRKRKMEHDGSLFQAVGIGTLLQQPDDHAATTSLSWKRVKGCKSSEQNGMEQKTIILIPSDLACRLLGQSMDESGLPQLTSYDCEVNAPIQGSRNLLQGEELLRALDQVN
human Peroxisome Proliferator-activated Receptor alpha (PPARa), PPARA (gene 5465), sequence (Q07869 whole entry, looked up, the tested form may be a part): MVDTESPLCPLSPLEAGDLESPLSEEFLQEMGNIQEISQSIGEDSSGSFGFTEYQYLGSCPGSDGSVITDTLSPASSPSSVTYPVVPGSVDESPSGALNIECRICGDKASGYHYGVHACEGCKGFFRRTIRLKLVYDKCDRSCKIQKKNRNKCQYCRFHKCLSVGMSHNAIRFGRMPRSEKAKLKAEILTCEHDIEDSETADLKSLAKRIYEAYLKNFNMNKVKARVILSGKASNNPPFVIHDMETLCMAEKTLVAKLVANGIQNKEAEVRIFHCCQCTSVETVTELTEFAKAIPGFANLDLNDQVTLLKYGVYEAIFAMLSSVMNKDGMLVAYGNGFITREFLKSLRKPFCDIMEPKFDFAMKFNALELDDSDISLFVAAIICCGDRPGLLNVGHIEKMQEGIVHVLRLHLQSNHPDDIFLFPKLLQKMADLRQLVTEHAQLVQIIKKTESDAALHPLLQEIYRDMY
human Thyroid Receptor alpha (THRa1), THRA (gene 7067), sequence (P10827 whole entry, looked up, the tested form may be a part): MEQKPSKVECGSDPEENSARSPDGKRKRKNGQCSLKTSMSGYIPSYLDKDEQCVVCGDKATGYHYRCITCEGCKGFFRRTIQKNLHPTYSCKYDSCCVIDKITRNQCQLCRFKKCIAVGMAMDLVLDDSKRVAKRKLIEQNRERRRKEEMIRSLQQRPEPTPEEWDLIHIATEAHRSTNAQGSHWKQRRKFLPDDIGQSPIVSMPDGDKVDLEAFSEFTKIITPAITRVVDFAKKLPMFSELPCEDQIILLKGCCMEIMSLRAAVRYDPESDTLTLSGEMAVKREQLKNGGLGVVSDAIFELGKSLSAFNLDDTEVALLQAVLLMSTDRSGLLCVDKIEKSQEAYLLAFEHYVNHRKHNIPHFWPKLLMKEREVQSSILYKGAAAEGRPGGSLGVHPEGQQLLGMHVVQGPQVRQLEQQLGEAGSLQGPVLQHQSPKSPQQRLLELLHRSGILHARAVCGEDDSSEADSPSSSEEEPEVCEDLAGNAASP
Peroxisome proliferator-activated receptor gamma (Homo sapiens), sequence (P37231 whole entry, looked up, the tested form may be a part): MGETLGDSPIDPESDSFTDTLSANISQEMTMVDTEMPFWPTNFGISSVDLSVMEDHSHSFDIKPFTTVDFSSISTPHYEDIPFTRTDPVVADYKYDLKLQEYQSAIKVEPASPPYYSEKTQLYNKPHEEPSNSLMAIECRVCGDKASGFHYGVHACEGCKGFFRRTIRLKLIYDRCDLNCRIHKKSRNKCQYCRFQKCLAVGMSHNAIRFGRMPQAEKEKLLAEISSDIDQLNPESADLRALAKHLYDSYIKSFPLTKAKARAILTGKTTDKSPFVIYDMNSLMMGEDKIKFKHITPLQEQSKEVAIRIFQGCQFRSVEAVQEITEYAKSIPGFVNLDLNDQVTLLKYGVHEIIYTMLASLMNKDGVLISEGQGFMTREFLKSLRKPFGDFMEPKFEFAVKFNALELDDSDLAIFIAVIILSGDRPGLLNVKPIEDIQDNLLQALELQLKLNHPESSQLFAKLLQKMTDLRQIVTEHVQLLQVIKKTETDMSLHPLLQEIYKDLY
Cellular tumor antigen p53 (Homo sapiens), sequence (P04637 whole entry, looked up): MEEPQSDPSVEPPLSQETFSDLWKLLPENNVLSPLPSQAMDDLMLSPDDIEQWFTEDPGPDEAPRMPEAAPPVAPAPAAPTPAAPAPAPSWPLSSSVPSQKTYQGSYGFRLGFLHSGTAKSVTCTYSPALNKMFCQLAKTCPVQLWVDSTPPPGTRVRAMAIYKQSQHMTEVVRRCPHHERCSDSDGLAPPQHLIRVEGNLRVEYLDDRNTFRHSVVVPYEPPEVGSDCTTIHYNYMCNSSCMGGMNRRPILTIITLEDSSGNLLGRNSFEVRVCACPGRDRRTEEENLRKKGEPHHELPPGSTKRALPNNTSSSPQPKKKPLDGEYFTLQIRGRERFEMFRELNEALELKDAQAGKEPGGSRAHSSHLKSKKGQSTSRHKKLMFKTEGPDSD

C=CC(=O)OCC(CC)CCCC (stereo not drawn)
active: [6] 100 µM
not listed: [16] | [17] | [18] | [19] | [20]
inactive: all other assays above

Cc1ccccc1CCl
not listed: [5] | [18] | [19] | [20]
inactive: all other assays above

O=[N+]([O-])O
inactive: [16] | [1] | [2] | [18] | [3] | [19] | [17] | [6] | [8] | [14]

[CH3][Sn]([CH3])([Cl])[Cl]
inactive: [16] | [1] | [18] | [4] | [19] | [8] | [9]
active: [3] 114 µM | [6] 63.8 µM

Nc1c(Cl)c(Cl)c(Cl)c(Cl)c1Cl
active: [6] 38.1 µM | [9] 13.3 µM
not listed: [11] | [12] | [13] | [14] | [15] | [19]
inactive: all other assays above

Cc1ccc(N(SC(F)(Cl)Cl)S(=O)(=O)N(C)C)cc1
active: [18] 11.1 µM | [3] 16.5 µM | [15] 44.8 µM
not listed: [2] | [5] | [6] | [7] | [10]
inactive: all other assays above

O=[N+]([O-])O.O=[N+]([O-])O.[Cd]
inactive: [16] | [1] | [2] | [19] | [17] | [8] | [10] | [14]
active: [3] 1.42 µM | [6] 4.12 µM

C#CC1(O)CCCCC1
inactive: [16] | [1] | [5] | [17] | [6] | [11] | [12] | [13] | [15]

CCC(=O)c1ccc(Cl)cc1
not listed: [7] | [8] | [11] | [12] | [13] | [14] | [15]
inactive: all other assays above

O=[N+]([O-])c1cc([N+](=O)[O-])c2ccccc2c1
active: [6] 3.1 µM | [8] 6.62 µM | [9] 9.2 µM
not listed: [12] | [16] | [19]
inactive: all other assays above

Reference: PubChem BioAssay (EPA / NIEHS)
